Data reported in PubChem BioAssay (NCI).
Compounds without any hit were thinned out: in the full panel of roughly 79,000, 15% have a hit. Unmarked numbers belong to inactive results. Calls of active or inactive are those of the source. Rule as the data show it: active = growth inhibition above about 70%; inactive = the rest.

Columns and labels:
[1] = NCI Yeast Anticancer Drug Screen. Data for the rad50 strain (AID 155);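 also: 0% = growth of vehicle-only cultures of the same strain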; conditions: S. cerevisiae rad50 strain growth inhibition, stronger effect = higher value
Summary of the method: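 Genetically altered yeast (DNA repair pathway); compound treatment; growth inhibition vs vehicle ctrl.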

[2] = NCI Yeast Anticancer Drug Screen. Data for the mec2-1 strain (AID 157); conditions: S. cerevisiae mec2-1 strain, stronger effect = higher value
Summary of the method: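 Test agents were screened against the mec2-1 yeast strain, with defined DNA repair or cell cycle alteration. Growth was scored as inhibition against vehicle-only controls.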

[3] = NCI Yeast Anticancer Drug Screen. Data for the sgs1 mgt1 strain (AID 161);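 also: 0% = growth of cultures given vehicle only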; conditions: S. cerevisiae sgs1 mgt1 strain, stronger effect = higher value
Summary of the method: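 Read-out: growth inhibition vs vehicle controls. Cells: mutant yeast strain deficient in DNA damage repair.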

[4] = NCI Yeast Anticancer Drug Screen. Data for the cln2 rad14 strain (AID 165);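 also: 0% = growth equal to vehicle treated cultures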; conditions: S. cerevisiae cln2 rad14 strain, stronger effect = higher value
Summary of the method: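 Growth of compound-exposed yeast (cln2 rad14 genotype) measured and expressed as inhibition relative to vehicle.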

[5] = NCI Yeast Anticancer Drug Screen. Data for the bub3 strain (AID 167); conditions: S. cerevisiae bub3 mutant strain, stronger effect = higher value
Summary of the method: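 Yeast carrying a defined mutation is treated with each compound, and growth is compared with that of vehicle-exposed cells to give inhibition.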

[6] = NCI Yeast Anticancer Drug Screen. Data for the mlh1 rad18 strain (AID 175); conditions: S. cerevisiae mlh1 rad18 strain growth inhibition, stronger effect = higher value
Summary of the method: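 In this whole-cell yeast screen, a strain with altered DNA damage repair is challenged with compound, and its growth is measured against matched vehicle-treated controls.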

[7] = at 5.0 µM (retest, dose inferred, filed as 0.5)
[8] = at 50.0 µM (retest, dose inferred, filed as 5.0)

Row | Compound | growth inhibition [1, 7] | growth inhibition [1, 8] | growth inhibition ([1]; at 50.0 µM) | growth inhibition [2, 7] | growth inhibition [2, 8] | growth inhibition ([2]; at 50.0 µM) | growth inhibition [3, 7] | growth inhibition [3, 8] | growth inhibition ([3]; at 50.0 µM) | growth inhibition [4, 7] | growth inhibition [4, 8] | growth inhibition ([4]; at 50.0 µM) | growth inhibition [5, 7] | growth inhibition [5, 8] | growth inhibition ([5]; at 50.0 µM) | growth inhibition [6, 7] | growth inhibition [6, 8] | growth inhibition ([6]; at 50.0 µM)
1 | Oc1ccc2ccc3ccccc3c2c1 | 5% | 99% (active) | 99.5% (active) | 2% | 99% (active) | 99.5% (active) | 5% | 99% (active) | 99.5% (active) | -3% | 99% (active) | 99.5% (active) | -3% | 98% (active) | 99.5% (active) | 2% | 99% (active) | 99.5% (active)
2 | COc1cc2c(ccc3cc4cccc[n+]4cc32)c(Br)c1OC | 0% | 44% | 76.8% (active) | -6% | 73% (active) | 42.5% | -7% | 39% | 73.2% (active) | -8% | 13% | 20.4% | -5% | 46% | 10.4% | 4% | 75% (active) | 67.8%
3 | COC(=O)C(C#N)=C(SC)SC | 7% | 99% (active) | 99.3% (active) | 4% | 99% (active) | 98.2% (active) | 17% | 99% (active) | 99.5% (active) | -3% | 98% (active) | 95.2% (active) | 1% | 99% (active) | 98.9% (active) | 41% | 99% (active) | 99.1% (active)
4 | CC(CO)[C@H]1OC(=O)C=C2[C@@]13O[C@@H]3[C@H]1OC(=O)[C@@]3(C)[C@H]4O[C@H]4C[C@@]2(C)[C@@H]13 (some centres not stated) | 51% | 98% (active) | 89.8% (active) | 47% | 99% (active) | 91% (active) | 58% | 97% (active) | 88.2% (active) | 59% | 98% (active) | 89.5% (active) | 66% | 98% (active) | 88.8% (active) | 61% | 97% (active) | 89.8% (active)
5 | COC(=O)c1c(C)cccc1C(=O)c1ccc(C)cc1C | -14% | -4% | 2.4% | -10% | -3% | -0.1% | -4% | 9% | 10.6% | -38% | -7% | 2.75% | -2% | -16% | 5.05% | -11% | 21% | 23.4%
6 | COC/C(Br)=C\SC#N (tested in a mixture with another compound) | 0% | 34% | 98.8% (active) | -14% | 23% | 98.7% (active) | -2% | 40% | 98.9% (active) | -5% | 61% | 97.7% (active) | -6% | 53% | 98.2% (active) | 16% | 38% | 98.2% (active)
7 | CC(C)C(NC(=O)/C=C\c1ccccc1)C(=O)O (configuration not stated) | -2% | 1% | 88.4% (active) | 1% | -6% | 94.2% (active) | -5% | -7% | 93.5% (active) | 7% | -6% | 95.3% (active) | -3% | -1% | 71.7% (active) | -2% | 4% | 95.2% (active)
8 | O=C(O)/C=C/c1ccc([N+](=O)[O-])o1 | 12% | 50% | 87.4% (active) | 5% | 38% | 80% (active) | 9% | 67% | 90% (active) | -3% | 38% | 62.4% | 4% | 42% | 76% (active) | 11% | 81% (active) | 93.2% (active)
9 | CCCCCCCCCCCCCCCCOP(=O)([O-])OCC[N+](C)(C)C | 99% (active) | 99% (active) | 99.8% (active) | 99% (active) | 100% (active) | 99.6% (active) | 66% | 100% (active) | 99.6% (active) | 97% (active) | 99% (active) | 99.2% (active) | 99% (active) | 99% (active) | 99.7% (active) | 98% (active) | 99% (active) | 99.8% (active)
10 | O=C1c2ccccc2C(=O)c2sc(Nc3ccc(Cl)cc3)nc21 | 79% (active) | 97% (active) | 90.5% (active) | 84% (active) | 99% (active) | 92.9% (active) | 97% (active) | 99% (active) | 93.8% (active) | 58% | 98% (active) | 88.8% (active) | 98% (active) | 99% (active) | 91.6% (active) | 85% (active) | 98% (active) | 91.2% (active)
11 | CCN(CC)c1ccc(N=Nc2ccc(-c3nc4cccn(C)c-4n3)cc2)cc1 | 8% | 8% | 80.2% (active) | -5% | -5% | 79.2% (active) | -13% | -13% | 76.7% (active) | -2% | -2% | 80.2% (active) | 9% | 9% | 84.3% (active) | -4% | -4% | 82% (active)
12 | C=CCC(O)C(=O)OC1CC(C)CCC1C(C)(C)c1ccccc1 (configuration not stated) | -1% | 99% (active) | 99% (active) | 6% | 99% (active) | 99.2% (active) | 8% | 99% (active) | 99.5% (active) | -6% | 98% (active) | 98.8% (active) | 8% | 98% (active) | 99.4% (active) | 9% | 98% (active) | 99.2% (active)
13 | Oc1c(Cl)cc(Br)cc1Cl | 44% | 95% (active) | 84.7% (active) | 19% | 99% (active) | 92.9% (active) | 11% | 93% (active) | 96.5% (active) | 3% | 99% (active) | 78.5% (active) | 13% | 99% (active) | 89.3% (active) | 12% | 97% (active) | 91.8% (active)
14 | CC(C)(C)N/N=C(\C(=O)NC1=C(Cl)C(=O)c2ccccc2C1=O)C1C=CCS1(=O)=O (configuration not stated) | 7% | 89% (active) | 90.2% (active) | -10% | 65% | 72.3% (active) | -4% | 86% (active) | 68.4% | -26% | 48% | 31.3% | 0% | 92% (active) | 84% (active) | 15% | 81% (active) | 61.5%
15 | CN(C)CC1CCC/C(=C\c2ccc(Cl)cc2)C1=O (configuration not stated) | -15% | 99% (active) | 80.5% (active) | -25% | 99% (active) | 86.8% (active) | -28% | 99% (active) | 92.5% (active) | -25% | 99% (active) | 87% (active) | -38% | 99% (active) | 91.4% (active) | -14% | 99% (active) | 91.3% (active)
16 | FC(F)(F)c1nc(S)cc(=S)[nH]1 | 1% | 13% | -21.2% | 4% | 17% | 24.9% | 7% | 26% | -5.45% | -2% | 22% | 54% | -2% | 31% | 58.3% | -4% | 10% | -30%
17 | CC12CC(Br)(Br)C(=O)C3C1CCCC32 | 51% | 31% | 48.9% | 48% | 60% | 41% | 37% | -38% | 86.8% (active) | 49% | 35% | 75.7% (active) | 74% (active) | 59% | 87% (active) | 74% (active) | 79% (active) | 87% (active)
18 | O=C1CCC/C(c2ccccc2)=N\N=C/1c1ccccc1 | 7% | 12% | 54.8% | 10% | 16% | -6.6% | 10% | 34% | 21.6% | 8% | 12% | -5.1% | 11% | 33% | 24.3% | 4% | 18% | 23.6%
19 | C/C(CCSCc1ccccc1)=N/NC(N)=S | 6% | 44% | 41.8% | 4% | 65% | 55.9% | 6% | 78% (active) | 63.9% | -5% | 45% | 33.2% | -1% | 65% | 54.1% | 7% | 76% (active) | 66.7%
